TDP1 cell CPT – DT40-hTDP1 cell growth loss with CPT. chicken DT40 Tdp1-/-;hTDP1 cells + 20 nM CPT, ATP luminescence, 48 h. Potency, µM (titrated, usually from 46.2 µM), inactives show top-dose activity change, negative = growth inhibition, usual class: inhibitors. actives 12% (n = 420,000). AID 686979; also: % is scaled to controls: 0 for no effect and ±100 for the full control effect; nearly all actives have a fitted effect of over 55% in size
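Cell growth measured by CellTiter-Glo luminescence after a minimum 48 h, 37 C compound exposure with 20 nM CPT in Tdp1-knockout DT40 cells stably expressing hTDP1, seeded 400/well; qHTS titration format.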
HepG2 tox – counter-screen for TGF-b inhibitors: cytotoxicity in HepG2 cells | HepG2 CAGA-GFP viability, ATP luminescence, 18 h | Potency, µM (titrated, usually from 46.1 µM), for inactives: at the highest dose activity change, negative = cytotoxicity, hits mostly cytotoxic | actives 0.76% (n = 410,000)
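CellTiter-Glo luminescence gave cytotoxicity after 18 hours at 37 degrees C. The cells were HepG2 CAGA-GFP in 1% FBS DMEM, stimulated with 500 pg/mL TGF-beta after compound addition. %Activity was normalised to no-cell wells (complete cell-killing) and DMSO (no toxicity), and curves were fitted and classified.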
DT40 TDP1 no CPT – qHTS for Inhibitors of human tyrosyl-DNA phosphodiesterase 1 (TDP1): qHTS in cells in absence of CPT. DT40 Tdp1-/- hTDP1 cells, no CPT, ATP luminescence, 48 h. Potency, µM (doses to about 46.2 µM), inactives show top-dose activity change, negative = growth inhibition, hits mostly inhibitors. actives 15% (n = 420,000); also: % is scaled to controls: 0 for no effect and ±100 for the full control effect; nearly all actives have a fitted effect of over 55% in size
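Stably hTDP1-transfected Tdp1-null chicken DT40 cells were treated with library compounds minus camptothecin and grown for at least 48 hr at 37 °C, after which cellular ATP was quantified by luminescence.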
HT1080-NT tox – kills 2HG-producing HT-1080-NT fibrosarcoma cells | HT-1080-NT fibrosarcoma viability, CellTiter-Glo ATP luminescence, 48 h | Potency, µM (doses to about 46.1 µM), for inactives: top-dose activity, negative = less viability, actives largely listed as cytotoxic | actives 1.6% (n = 360,000) | AID 686970;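 also: NT is the 2HG producing partner of a matched IDH1 knockdown line; 0% = DMSO-treated cells and -100% = media-only wells without cells; nearly all actives have a fitted effect of over 55% in size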
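Fibrosarcoma NT cells, 750 per well in 5% FBS RPMI, were exposed to compound for 48 hours. Viability: CellTiter-Glo luminescence.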
TGFb SMAD3 inh – TGF-b pathway inhibition | HepG2 CAGA-GFP TGF-b/SMAD3 reporter, GFP fluorescence, 18 h; TGF-beta stimulated, 500 pg/mL final | Potency, µM (titrated, usually from 46.1 µM), for the others: top-dose activity, negative = inhibition, most hits filed as inhibitors | actives 1.2% (n = 410,000); also: % is scaled to controls: 0 for no effect and ±100 for the full control effect; nearly all actives have a fitted effect of over 65% in size
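HEPG2 CAGA-GFP cells (1000/well, DMEM with 1% FBS) were pre-incubated 2 h at 37 degrees C, given compound by pin tool, then stimulated with TGF-beta at 500 pg/mL final for 18 h before per-cell GFP fluorescence imaging.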
HT1080 IDH1KD tx – kills HT-1080 cells with IDH1 knockdown; HT-1080 IDH1 knockdown viability, ATP luminescence, 48 h; Potency, µM (doses to about 46.1 µM), for the others: top-dose activity, negative = toxicity, most hits filed as cytotoxic; actives 2% (n = 360,000); AID 686971;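 also: 0% = DMSO wells and -100% = cell-free medium wells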
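Assay cells: HT-1080 with IDH1 knockdown, 750 per well, RPMI/5% FBS. Exposure: 48 h at 37 °C following 2 h pre-incubation. Read: CellTiter-Glo luminescence; fitted concentration-response, curve class assigned.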
The depositor's hits bear a star; ? = inconclusive; · = no result given; [ ] = another dose, or the depositor's remark. The list is not random: actives were taken first. Their share in the collection is about 17%. Calls follow the shape of the dose curve; as a rule, active = well fitted curve in the direction sought with a large enough effect; inconclusive = small, poorly fitted or top-dose-only effect, or another doubt; inactive = no such curve, though single readings can be large; an effect the other way counts as inactive or inconclusive. Potency is read from the fitted curve at half-maximal effect.

SMILES	TDP1 cell CPT	HepG2 tox	DT40 TDP1 no CPT	HT1080-NT tox	TGFb SMAD3 inh	HT1080 IDH1KD tx
Nc1nc(Cl)nc2c1ncn2C1CCC(CO)O1 (stereo not drawn)	1µM*	2%	1.5µM*	5%	6%	4%
CC(=O)c1c(C)[nH]c(C(=O)COC(=O)c2c(-c3ccccc3)noc2C)c1C	?	-25%	?	0%	-28%	-1%
NC(=O)NCCC1=CCCCC1	-8%	-13%	-13%	6%	7%	-2%
O=C(Nc1ccc2c(c1)OCO2)c1cc2ncc(Br)cn2n1	?	2%	21µM*	7%	23%	3%
Cc1ccc2nc(NC(=O)C3CCN(S(=O)(=O)c4cccs4)CC3)sc2c1	23µM*	-10%	16µM*	?	22%	?
Cc1c(C(=O)NCc2ccccc2Cl)sc2nc3n(c(=O)c12)CCCC3	?	-11%	23µM*	·	-5%	·
Fc1ccc(-n2c(-c3ccc4ccccc4n3)n[nH]c2=S)cc1	9%	-31%	1%	2%	-4%	4%
CSCCC(NC(=O)c1ccccc1)C(=O)NCCCSc1ccccc1 (stereo not drawn)	-29%	-11%	?	-7%	-2%	-3%
Cc1cccc(N=C2NC(=O)/C(=C/C=C/c3ccco3)S2)c1C	?	1%	16µM*	-20%	?	?
CCN(C[C@H]1N[C@@](CC)(C(=O)OC)[C@H]2C(=O)N(Cc3ccccc3)C(=O)[C@@H]12)S(=O)(=O)c1ccc(OC(F)(F)F)cc1	?	-3%	16µM*	9%	?	1%
Cc1ccc(C)c(OCc2cc(C(=O)N3CCc4sccc4C3)no2)c1	16µM*	-9%	23µM*	8%	1%	14%
Cc1[nH]c2ccccc2c1SCC(=O)N1CCCCCC1	-17%	-2%	-1%	9%	-21%	8%
Cc1ccc(S(=O)(=O)N2CC3(O)CN(C(=O)OC(C)C)N(C(=O)OC(C)C)CC3(OC(=O)NCc3ccco3)C2)cc1 (stereo not drawn)	?	-4%	21µM*	4%	-9%	3%
C[C@H](CO)N1C[C@H](C)[C@@H](CN(C)Cc2ccc(Oc3ccccc3)cc2)OCc2cnnn2CCCC1=O	-8%	-29%	-14%	-1%	-18%	-2%
CCCCn1c(C(C)NC(=O)COC)nc2ccccc21 (stereo not drawn)	?	-5%	?	-3%	-25%	2%
CCOc1ccc(NC(=O)CSc2nnc(Cn3cnc4ccccc43)n2C)cc1	0%	4%	-3%	3%	2%	-1%
CCCc1[nH]n(-c2ccc([N+](=O)[O-])cc2)c(=O)c1C=NCCc1c[nH]c2ccccc12	?	-8%	?	?	4%	?
O=C(CSCc1c(Cl)cccc1Cl)Nc1ccc2c(c1)OCO2	?	-28%	18µM*	-2%	-2%	4%
CC(NC(=O)c1cccs1)C(c1cccs1)N1CCN(c2ccccc2)CC1 (stereo not drawn)	-24%	-12%	-17%	-11%	-4%	-3%
C=CCN=C1N[C@@H](c2ccc(Br)cc2)C(C(=O)OC)=C(C)N1Cc1ccccc1	13µM*	-96%	?	·	?	·
COc1cc(NC(=O)c2ccc(-c3cccnc3)c3ccoc23)cc(OC)c1OC	13µM*	-31%	6.5µM*	-14%	8%	3%
CCc1nn(CC(=O)NC(C)c2ccccc2)c(=O)c2cc3sccc3n12 (stereo not drawn)	-8%	-3%	-19%	·	3%	·
Cc1cccc2cc(/C=N/NC(=O)[C@H]3C[C@@H]3c3ccccc3)c(Cl)nc12	-1%	-16%	0%	-7%	0%	-1%
CC1CN(C(=O)CCC(=O)NCCCc2ccccc2)c2ccccc2O1 (stereo not drawn)	-13%	-16%	-29%	-6%	-14%	7%
CCC(Sc1nc2ccsc2c(=O)n1Cc1ccc(C(=O)O)cc1)C(=O)Nc1ccc(C)c(Cl)c1 (stereo not drawn)	?	-34%	?	-26%	?	-15%
SMILES	TDP1 cell CPT	HepG2 tox	DT40 TDP1 no CPT	HT1080-NT tox	TGFb SMAD3 inh	HT1080 IDH1KD tx
CCc1ccc(Nc2ccc(C(N)=O)cc2[N+](=O)[O-])cc1	?	-14%	23µM*	-5%	-21%	2%
Cc1c(Cc2ccc3c(c2)OCO3)sc(NC(=O)C2CC2)c1C(N)=O	10µM*	-40%	10µM*	-1%	-1%	-21%
COc1ccc(C=NNC(=O)c2cc(C)oc2C)cc1O	?	-41%	16µM*	?	-18%	?
NS(=O)(=O)c1cccc(NS(=O)(=O)c2ccc(/C=C/C(=O)O)cc2)c1	5%	13µM*	-4%	-2%	-1%	10%
Nc1c(C(=O)N/N=C/c2ccc(F)cc2)oc2nc(-c3ccccc3)cc(-c3ccco3)c12	23µM*	-53%	10µM*	?	44%	21µM*
Cc1ccc(-n2c(C)cc(/C=C3\SC(=O)NC3=O)c2C)cc1	-22%	-2%	0%	2%	-20%	-1%
CCOc1ccc(NC(=O)COC(=O)c2ccccc2OCc2ccccc2Br)cc1	4%	·	-8%	10%	·	11%
CN(CCCNC(=O)CCc1cn(C)c2ccccc12)C1CCCCC1	?	-26%	-10%	-18%	9%	-11%
O=C(COc1ccc(Cl)cc1)Nc1cccc(-c2ccc3nncn3n2)c1	-25%	-26%	16µM*	22%	-5%	2%
COc1c(C)cc(C(O)c2ncc(-c3ccc(C(F)(F)F)cc3)[nH]2)cc1C (stereo not drawn)	?	-46%	?	?	?	16µM*
O=C(N/N=C/c1ccsc1)c1cc(-c2cccs2)nc2ccccc12	10µM*	-16%	8.2µM*	?	-3%	?
CCOC(=O)[C@H](C)N1[C@H](C)[C@H](c2ccccc2)Oc2ccc(Cl)cc2S1(=O)=O	?	14%	?	12%	16%	7%
COc1cccc(NC(=O)Nc2nccc(C)n2)c1	-20%	-8%	0%	11%	-1%	1%
CCOC(=O)c1c(C)nc2sc(C(N)=O)c(N)c2c1-c1ccc(OC)cc1	?	-23%	21µM*	-2%	-8%	-28%

Screening results: PubChem BioAssay, National Center for Advancing Translational Sciences (NCATS)
